# Key:
# [1] = target: Protein kinase C gamma type (Homo sapiens) (UniProt P05129); details: at 1 µM;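 also: each value is an averaged percent inhibition of the enzyme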
# [2] = target: T1, Protein kinase C iota type (Homo sapiens) (UniProt P41743); details: at 0.1 µM
# T1 sequence (whole entry): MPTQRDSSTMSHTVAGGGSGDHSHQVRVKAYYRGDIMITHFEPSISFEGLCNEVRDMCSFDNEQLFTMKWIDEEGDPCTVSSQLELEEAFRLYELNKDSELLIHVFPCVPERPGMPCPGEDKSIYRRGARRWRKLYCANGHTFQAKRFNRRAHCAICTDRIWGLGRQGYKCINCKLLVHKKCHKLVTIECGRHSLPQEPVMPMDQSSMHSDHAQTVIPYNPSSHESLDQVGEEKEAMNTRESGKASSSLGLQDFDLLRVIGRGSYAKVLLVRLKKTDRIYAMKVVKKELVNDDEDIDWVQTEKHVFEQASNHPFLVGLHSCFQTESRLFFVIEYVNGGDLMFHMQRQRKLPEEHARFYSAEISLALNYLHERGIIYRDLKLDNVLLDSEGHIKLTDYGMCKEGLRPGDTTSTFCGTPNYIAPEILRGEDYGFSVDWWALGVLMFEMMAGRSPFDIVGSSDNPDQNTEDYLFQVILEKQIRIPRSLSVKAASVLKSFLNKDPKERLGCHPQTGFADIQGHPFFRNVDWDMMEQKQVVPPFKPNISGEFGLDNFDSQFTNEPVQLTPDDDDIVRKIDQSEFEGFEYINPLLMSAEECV
# [3] = target: T1, Protein kinase C iota type (Homo sapiens); details: at 1 µM
# [4] = target: Protein kinase C theta type (Homo sapiens) (UniProt Q04759); details: at 0.1 µM
# Protein kinase C theta type (Homo sapiens), sequence (Q04759 whole entry, looked up): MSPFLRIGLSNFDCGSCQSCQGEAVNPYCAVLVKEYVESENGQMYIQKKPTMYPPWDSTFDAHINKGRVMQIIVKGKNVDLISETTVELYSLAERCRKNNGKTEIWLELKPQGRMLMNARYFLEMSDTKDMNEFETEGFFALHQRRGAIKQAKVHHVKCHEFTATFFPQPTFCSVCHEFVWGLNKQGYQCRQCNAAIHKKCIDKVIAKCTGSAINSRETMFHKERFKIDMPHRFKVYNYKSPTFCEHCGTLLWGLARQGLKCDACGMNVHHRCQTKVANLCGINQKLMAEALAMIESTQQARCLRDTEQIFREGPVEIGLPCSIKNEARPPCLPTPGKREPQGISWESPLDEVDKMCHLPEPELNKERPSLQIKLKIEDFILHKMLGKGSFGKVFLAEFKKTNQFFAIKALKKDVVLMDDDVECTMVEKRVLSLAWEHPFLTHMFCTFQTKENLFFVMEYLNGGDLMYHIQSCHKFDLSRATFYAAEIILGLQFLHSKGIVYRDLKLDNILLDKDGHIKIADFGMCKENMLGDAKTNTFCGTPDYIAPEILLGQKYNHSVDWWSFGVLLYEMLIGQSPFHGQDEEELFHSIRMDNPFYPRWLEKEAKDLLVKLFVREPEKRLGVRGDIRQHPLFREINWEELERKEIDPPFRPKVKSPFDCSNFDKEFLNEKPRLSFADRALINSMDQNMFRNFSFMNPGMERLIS
# [5] = target: Protein kinase C theta type (Homo sapiens) (UniProt Q04759); details: at 1 µM
# [6] = target: Protein kinase C beta type (Homo sapiens) (UniProt P05771); details: at 0.1 µM
# Protein kinase C beta type (Homo sapiens), sequence (P05771 2-671 limits assumed): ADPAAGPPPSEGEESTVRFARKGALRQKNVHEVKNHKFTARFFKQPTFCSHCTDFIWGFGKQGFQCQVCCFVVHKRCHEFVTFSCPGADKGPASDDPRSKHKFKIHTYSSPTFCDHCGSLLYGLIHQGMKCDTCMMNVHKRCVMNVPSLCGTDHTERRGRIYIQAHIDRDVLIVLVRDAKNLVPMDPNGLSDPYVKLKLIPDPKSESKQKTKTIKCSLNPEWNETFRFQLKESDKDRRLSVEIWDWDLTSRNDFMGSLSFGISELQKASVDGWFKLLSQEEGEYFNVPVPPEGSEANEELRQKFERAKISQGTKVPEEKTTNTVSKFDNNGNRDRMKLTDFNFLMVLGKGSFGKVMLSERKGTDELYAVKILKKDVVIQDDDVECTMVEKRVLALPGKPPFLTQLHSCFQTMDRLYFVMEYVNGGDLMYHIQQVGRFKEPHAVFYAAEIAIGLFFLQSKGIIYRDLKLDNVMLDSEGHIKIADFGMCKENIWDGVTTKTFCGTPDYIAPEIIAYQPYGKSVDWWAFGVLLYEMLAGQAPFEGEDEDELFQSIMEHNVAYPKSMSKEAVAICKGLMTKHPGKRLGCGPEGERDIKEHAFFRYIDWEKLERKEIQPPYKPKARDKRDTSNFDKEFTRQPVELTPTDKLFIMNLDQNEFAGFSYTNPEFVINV
# [7] = target: Protein kinase C beta type (Homo sapiens) (UniProt P05771); details: at 1 µM
# [8] = target: T2, Serine/threonine-protein kinase D1 (Homo sapiens) (UniProt Q15139); details: at 0.1 µM
# T2 sequence (whole entry): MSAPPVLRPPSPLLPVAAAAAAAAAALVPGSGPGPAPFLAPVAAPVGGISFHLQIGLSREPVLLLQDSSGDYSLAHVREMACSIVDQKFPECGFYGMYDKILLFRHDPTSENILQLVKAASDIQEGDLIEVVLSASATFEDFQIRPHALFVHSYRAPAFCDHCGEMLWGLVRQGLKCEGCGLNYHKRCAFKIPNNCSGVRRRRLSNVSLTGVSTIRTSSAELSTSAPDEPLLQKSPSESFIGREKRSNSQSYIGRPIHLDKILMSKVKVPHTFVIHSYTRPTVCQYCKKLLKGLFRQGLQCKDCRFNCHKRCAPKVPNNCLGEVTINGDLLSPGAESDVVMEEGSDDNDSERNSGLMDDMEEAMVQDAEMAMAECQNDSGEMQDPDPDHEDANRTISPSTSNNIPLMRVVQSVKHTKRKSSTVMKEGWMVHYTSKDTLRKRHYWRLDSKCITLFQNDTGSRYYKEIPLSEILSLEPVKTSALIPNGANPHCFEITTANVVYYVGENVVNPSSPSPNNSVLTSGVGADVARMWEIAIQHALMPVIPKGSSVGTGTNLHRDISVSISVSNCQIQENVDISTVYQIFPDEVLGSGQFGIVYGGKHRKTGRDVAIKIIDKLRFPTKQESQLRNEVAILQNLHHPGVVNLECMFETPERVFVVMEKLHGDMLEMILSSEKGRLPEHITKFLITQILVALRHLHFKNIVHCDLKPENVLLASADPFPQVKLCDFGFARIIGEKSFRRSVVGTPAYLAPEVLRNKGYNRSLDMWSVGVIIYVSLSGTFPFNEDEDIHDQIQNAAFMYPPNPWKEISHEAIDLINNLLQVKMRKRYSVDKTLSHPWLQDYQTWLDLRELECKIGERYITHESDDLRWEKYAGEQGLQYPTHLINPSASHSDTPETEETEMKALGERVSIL
# [9] = target: T2, Serine/threonine-protein kinase D1 (Homo sapiens); details: at 1 µM
# [10] = target: T3, Serine/threonine-protein kinase D2 (Homo sapiens) (UniProt Q9BZL6); details: at 0.1 µM
# T3 sequence (whole entry): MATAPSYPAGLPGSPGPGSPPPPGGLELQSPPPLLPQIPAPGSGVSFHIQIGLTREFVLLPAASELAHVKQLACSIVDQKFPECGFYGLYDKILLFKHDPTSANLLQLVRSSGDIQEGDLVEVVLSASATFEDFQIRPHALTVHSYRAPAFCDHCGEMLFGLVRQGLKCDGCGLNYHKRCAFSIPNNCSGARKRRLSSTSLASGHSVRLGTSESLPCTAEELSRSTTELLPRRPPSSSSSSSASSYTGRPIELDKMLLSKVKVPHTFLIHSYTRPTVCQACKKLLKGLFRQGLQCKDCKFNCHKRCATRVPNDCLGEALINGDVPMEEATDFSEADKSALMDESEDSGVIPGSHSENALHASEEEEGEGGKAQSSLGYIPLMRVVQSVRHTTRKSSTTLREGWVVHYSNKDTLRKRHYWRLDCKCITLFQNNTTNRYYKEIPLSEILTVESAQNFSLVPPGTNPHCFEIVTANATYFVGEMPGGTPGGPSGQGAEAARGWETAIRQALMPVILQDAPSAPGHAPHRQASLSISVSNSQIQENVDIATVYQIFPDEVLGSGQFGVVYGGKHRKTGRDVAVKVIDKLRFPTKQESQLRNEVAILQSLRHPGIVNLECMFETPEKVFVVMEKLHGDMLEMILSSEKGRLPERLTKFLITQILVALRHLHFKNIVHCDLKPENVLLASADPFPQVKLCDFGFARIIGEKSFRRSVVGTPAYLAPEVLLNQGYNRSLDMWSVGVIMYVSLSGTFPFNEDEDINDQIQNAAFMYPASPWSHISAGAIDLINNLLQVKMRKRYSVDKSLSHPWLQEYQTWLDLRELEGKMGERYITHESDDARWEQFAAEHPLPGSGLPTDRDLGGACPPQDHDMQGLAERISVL
# [11] = target: T3, Serine/threonine-protein kinase D2 (Homo sapiens); details: at 1 µM
# [12] = target: T4, Serine/threonine-protein kinase D3 (Homo sapiens) (UniProt O94806); details: at 0.1 µM
# T4 sequence (whole entry): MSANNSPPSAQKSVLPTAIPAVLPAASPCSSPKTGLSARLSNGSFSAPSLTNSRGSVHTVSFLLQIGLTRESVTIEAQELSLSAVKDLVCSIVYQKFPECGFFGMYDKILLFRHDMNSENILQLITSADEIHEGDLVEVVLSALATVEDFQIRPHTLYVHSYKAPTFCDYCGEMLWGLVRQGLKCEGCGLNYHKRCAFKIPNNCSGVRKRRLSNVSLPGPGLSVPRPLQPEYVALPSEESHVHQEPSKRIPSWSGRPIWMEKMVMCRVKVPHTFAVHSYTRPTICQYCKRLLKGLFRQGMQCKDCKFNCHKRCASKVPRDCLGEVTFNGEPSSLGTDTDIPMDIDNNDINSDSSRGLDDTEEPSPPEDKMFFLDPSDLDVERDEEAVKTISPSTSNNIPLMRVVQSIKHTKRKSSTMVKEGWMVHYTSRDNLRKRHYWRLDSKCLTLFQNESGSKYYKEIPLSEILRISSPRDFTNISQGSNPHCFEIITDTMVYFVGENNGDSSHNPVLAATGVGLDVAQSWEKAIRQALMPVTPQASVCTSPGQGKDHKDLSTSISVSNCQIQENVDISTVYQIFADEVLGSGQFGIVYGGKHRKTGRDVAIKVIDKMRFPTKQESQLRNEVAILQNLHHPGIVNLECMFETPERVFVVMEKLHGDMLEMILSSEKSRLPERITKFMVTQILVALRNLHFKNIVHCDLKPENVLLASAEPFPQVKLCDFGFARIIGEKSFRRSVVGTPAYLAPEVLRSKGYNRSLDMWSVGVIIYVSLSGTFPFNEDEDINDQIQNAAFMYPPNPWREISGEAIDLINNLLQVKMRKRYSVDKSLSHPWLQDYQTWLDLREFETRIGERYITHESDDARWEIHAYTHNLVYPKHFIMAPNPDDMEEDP
# [13] = target: T4, Serine/threonine-protein kinase D3 (Homo sapiens); details: at 1 µM
# [14] = target: T5, cGMP-dependent protein kinase 1 (Homo sapiens) (UniProt Q13976); details: at 0.1 µM
# T5 sequence (whole entry): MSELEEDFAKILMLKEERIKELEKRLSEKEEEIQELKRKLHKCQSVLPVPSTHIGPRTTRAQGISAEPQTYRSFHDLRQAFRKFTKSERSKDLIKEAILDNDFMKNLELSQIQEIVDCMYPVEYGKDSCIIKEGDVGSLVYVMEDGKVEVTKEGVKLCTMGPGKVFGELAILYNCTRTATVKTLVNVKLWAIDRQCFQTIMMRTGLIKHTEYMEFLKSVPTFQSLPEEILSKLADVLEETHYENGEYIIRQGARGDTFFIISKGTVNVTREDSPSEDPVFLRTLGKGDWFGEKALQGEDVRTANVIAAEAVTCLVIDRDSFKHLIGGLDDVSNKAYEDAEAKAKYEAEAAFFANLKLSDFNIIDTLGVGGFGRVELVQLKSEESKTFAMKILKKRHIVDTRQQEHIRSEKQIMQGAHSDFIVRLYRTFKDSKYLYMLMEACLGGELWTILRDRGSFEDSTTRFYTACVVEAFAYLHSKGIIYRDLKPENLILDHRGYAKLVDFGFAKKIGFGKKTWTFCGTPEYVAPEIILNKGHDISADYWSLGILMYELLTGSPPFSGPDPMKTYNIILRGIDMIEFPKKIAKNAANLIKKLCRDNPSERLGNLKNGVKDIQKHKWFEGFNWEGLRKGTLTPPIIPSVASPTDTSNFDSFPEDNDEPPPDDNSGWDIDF
# [15] = target: T5, cGMP-dependent protein kinase 1 (Homo sapiens); details: at 1 µM
# [16] = target: T6, cGMP-dependent protein kinase 2 (Homo sapiens) (UniProt Q13237); details: at 0.1 µM
# T6 sequence (whole entry): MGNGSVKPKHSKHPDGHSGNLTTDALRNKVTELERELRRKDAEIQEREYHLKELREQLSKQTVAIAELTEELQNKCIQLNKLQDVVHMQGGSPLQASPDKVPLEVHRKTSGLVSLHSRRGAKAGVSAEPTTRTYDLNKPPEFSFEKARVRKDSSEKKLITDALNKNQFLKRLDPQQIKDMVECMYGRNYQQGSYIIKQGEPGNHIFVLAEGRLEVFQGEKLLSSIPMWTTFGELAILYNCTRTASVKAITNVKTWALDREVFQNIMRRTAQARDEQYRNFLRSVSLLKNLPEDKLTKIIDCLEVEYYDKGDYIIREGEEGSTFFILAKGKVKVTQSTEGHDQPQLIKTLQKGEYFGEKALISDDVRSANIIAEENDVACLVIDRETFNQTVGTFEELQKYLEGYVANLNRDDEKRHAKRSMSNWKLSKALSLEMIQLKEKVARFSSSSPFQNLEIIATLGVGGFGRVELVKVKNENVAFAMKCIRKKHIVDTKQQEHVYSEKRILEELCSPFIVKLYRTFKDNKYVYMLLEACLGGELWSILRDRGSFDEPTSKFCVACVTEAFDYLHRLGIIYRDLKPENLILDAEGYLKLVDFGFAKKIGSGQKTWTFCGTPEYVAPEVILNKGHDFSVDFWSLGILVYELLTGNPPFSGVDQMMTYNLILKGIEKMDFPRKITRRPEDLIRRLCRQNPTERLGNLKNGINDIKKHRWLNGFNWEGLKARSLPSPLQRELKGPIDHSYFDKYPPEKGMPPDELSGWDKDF
# [17] = target: T6, cGMP-dependent protein kinase 2 (Homo sapiens); details: at 1 µM
# [18] = target: T7, cAMP-dependent protein kinase catalytic subunit PRKX (Homo sapiens) (UniProt P51817); details: at 0.1 µM
# T7 sequence (whole entry): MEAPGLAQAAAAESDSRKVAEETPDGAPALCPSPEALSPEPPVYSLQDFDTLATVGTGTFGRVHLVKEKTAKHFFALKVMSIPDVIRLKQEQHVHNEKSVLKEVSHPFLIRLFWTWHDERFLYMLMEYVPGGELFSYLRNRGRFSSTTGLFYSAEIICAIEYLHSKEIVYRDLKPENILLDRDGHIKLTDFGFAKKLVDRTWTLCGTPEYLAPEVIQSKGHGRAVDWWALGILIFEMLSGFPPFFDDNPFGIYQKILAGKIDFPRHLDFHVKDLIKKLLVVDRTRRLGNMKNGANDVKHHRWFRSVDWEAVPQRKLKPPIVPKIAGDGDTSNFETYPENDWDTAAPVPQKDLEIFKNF
# [19] = target: T7, cAMP-dependent protein kinase catalytic subunit PRKX (Homo sapiens); details: at 1 µM
# [20] = target: Rho-associated protein kinase 1 (Homo sapiens) (UniProt Q13464); details: at 0.1 µM;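 also: values are mean percent inhibition of ROCK1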
# Rho-associated protein kinase 1 (Homo sapiens), sequence (Q13464 2-1354 limits assumed): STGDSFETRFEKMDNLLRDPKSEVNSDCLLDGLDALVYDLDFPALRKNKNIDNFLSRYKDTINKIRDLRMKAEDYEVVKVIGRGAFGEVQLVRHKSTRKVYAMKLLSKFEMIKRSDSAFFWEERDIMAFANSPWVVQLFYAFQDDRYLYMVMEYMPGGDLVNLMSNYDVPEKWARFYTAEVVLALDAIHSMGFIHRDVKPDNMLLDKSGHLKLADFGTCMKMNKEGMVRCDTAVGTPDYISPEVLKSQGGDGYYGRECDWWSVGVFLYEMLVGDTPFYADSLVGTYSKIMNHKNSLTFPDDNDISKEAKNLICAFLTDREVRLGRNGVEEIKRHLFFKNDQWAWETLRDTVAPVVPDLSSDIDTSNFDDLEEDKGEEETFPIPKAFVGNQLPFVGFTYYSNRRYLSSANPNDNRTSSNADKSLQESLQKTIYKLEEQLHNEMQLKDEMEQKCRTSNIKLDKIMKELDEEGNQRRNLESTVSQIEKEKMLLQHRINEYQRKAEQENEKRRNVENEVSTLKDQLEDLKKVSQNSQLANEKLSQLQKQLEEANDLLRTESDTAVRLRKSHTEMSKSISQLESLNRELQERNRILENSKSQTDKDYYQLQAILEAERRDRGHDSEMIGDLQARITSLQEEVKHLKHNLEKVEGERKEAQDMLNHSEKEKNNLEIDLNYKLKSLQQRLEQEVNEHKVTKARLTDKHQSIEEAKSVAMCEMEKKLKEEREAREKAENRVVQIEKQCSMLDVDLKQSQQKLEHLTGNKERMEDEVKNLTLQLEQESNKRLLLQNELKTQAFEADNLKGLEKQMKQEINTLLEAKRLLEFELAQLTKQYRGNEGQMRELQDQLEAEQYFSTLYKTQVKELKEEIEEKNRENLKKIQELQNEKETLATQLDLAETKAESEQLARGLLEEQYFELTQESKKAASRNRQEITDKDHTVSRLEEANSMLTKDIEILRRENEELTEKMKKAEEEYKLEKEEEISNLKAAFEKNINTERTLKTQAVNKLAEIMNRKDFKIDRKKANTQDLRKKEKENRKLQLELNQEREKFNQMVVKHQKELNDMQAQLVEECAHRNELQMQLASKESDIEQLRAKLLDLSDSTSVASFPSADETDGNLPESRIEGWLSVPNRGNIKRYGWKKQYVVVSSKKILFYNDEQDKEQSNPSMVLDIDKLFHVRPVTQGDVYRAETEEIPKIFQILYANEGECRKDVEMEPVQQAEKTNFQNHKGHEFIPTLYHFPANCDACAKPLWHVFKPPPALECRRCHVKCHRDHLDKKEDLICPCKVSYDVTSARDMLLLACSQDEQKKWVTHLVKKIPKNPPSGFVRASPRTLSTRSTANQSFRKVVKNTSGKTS
SMILES,inhibition [1] [%],inhibition [2] [%],inhibition [3] [%],inhibition [4] [%],inhibition [5] [%],inhibition [6] [%],inhibition [7] [%],inhibition [8] [%],inhibition [9] [%],inhibition [10] [%],inhibition [11] [%],inhibition [12] [%],inhibition [13] [%],inhibition [14] [%],inhibition [15] [%],inhibition [16] [%],inhibition [17] [%],inhibition [18] [%],inhibition [19] [%],inhibition [20] [%]
NC(=O)c1cccc(Nc2nccc(Nc3cccc4[nH]ncc34)n2)c1,9.98,-0.89,-1.43,0.02,6.28,-1.01,7.52,-1.68,6.22,-1.94,5,-3.05,4.5,-0.53,5.24,0.86,7.93,7.81,9.23,0.94
Cc1cccc(-c2n[nH]cc2-c2ccc3ncccc3n2)n1,0.55,0.4,-1.7,0.33,-0.49,0.52,0.49,2.77,32.8,5.63,46.9,2.2,30.5,1.36,0.89,0.94,0.72,0.91,1.8,0.48
COc1ccc2cc(-c3c(-c4ccncc4)nc(-c4ccc([S+](C)[O-])cc4)n3C)ccc2c1 (stereo not given),0.94,0.48,2.02,1.01,0.27,0.67,3.79,2.99,5.01,3.94,4.99,3.54,4.91,1.31,4.18,2.83,4.08,1.36,-0.32,0.49
CS(=O)(=O)CCNCc1nc(-c2ccc3ncnc(Nc4ccc(F)c(Cl)c4)c3c2)cs1,0.73,-0.92,-0.18,0.64,2.27,-0.23,2.18,1.88,2.6,0.4,2.87,1.23,1.58,1.73,3.32,0.95,2.67,0.91,1.76,1.23
CCCN1CCC=C(c2ccc(Nc3nc(Nc4ccccc4C(N)=O)c4cc[nH]c4n3)c(C)c2)C1,9.77,0.1,1.27,2.34,3.28,1.44,3.5,33.8,71.3,25.1,68.5,18.8,61.7,4.43,18.8,5.72,31.8,2.31,2.1,2.33
Cn1cc(C=C2C(=O)Nc3cccnc32)c2ccccc21,-0.93,0.27,1.58,-0.39,0.22,0.8,0.8,2.63,10.6,3.33,9.92,3.79,10.3,1.8,3.04,1.83,3.03,0.64,0.1,1.45
